# Data from the supplement of paper PMC4466140.
# B1: unnamed (peptide)
# chain: QNTPPLPPKPKSPHL
# B2: unnamed (peptide)
# chain: VRTRRRPPPPPIPST
# What was measured:
# Assay in all cases: SPOT peptide array binding signal intensity (averaged, normalized) (arbitrary units (background-subtracted, floor 0; scale differs between SH3 domains)); higher = stronger binding of the SH3 domain to the peptide
# CaNbp2 = target: CaNbp2
# Protocol: (§1)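 GST-tagged SH3 domains from S. cerevisiae (Sc), A. gossypii (Ag), C. albicans (Ca) and S. pombe (Sp) were incubated at 10 ug/ml overnight at 4 C on cellulose SPOT membranes carrying 292 synthetic 15-mer peptides mined from the S. cerevisiae proteome (cysteines replaced by serines). Binding was detected with anti-GST antibody, HRP secondary and chemiluminescence, quantified with Genespotter, and reported as normalized spot intensities averaged over biological replicates.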
# CaRvs167 = target: CaRvs167
# Protocol: as §1
# CaRvs167-3 = target: CaRvs167-3
# Protocol: as §1
# CaSho1 = target: CaSho1
# Protocol: as §1
# CaSla1-D1-D2 = target: CaSla1-D1-D2
# Protocol: as §1
# CaSla1-D3 = target: CaSla1-D3
# Protocol: as §1
# ScAbp1 = target: ScAbp1
# Protocol: as §1
# ScBbc1 = target: ScBbc1
# Protocol: as §1
# ScBem1-D1 = target: ScBem1-D1
# Protocol: as §1
# ScBzz1-D1 = target: ScBzz1-D1
# Protocol: as §1
# ScBzz1-D2 = target: ScBzz1-D2
# Protocol: as §1
# ScCyk3 = target: ScCyk3
# Protocol: as §1
# ScFus1 = target: ScFus1
# Protocol: as §1
# ScHof1 = target: ScHof1
# Protocol: as §1
# ScHse1 = target: ScHse1
# Protocol: as §1
# ScLsb1 = target: ScLsb1
# Protocol: as §1
# ScLsb2 = target: ScLsb2
# Protocol: as §1
# ScLsb3 = target: ScLsb3
# Protocol: as §1
# ScLsb4 = target: ScLsb4
# Protocol: as §1
# ScMyo3 = target: ScMyo3
# Protocol: as §1
# ScMyo5 = target: ScMyo5
# Protocol: as §1
# ScNbp2 = target: ScNbp2
# Protocol: as §1
# ScPex13 = target: ScPex13
# Protocol: as §1
# ScRvs167 = target: ScRvs167
# Protocol: as §1
# ScSho1 = target: ScSho1
# Protocol: as §1
# ScSla1-D1-D2 = target: ScSla1-D1-D2
# Protocol: as §1
# ScSla1-D3 = target: ScSla1-D3
# Protocol: as §1
# SpAbp1-D1 = target: SpAbp1-D1
# Protocol: as §1
# SpBbc1 = target: SpBbc1
# Protocol: as §1
# SpBzz1-D1 = target: SpBzz1-D1
# Protocol: as §1
# SpBzz1-D2 = target: SpBzz1-D2
# Protocol: as §1
# SpCyk3 = target: SpCyk3
# Protocol: as §1
# SpHof1 = target: SpHof1
# Protocol: as §1
# SpHof1-2 = target: SpHof1-2
# Protocol: as §1
# SpHof1-3 = target: SpHof1-3
# Protocol: as §1
# SpHse1 = target: SpHse1
# Protocol: as §1
# SpLsb1 = target: SpLsb1
# Protocol: as §1
# SpLsb4 = target: SpLsb4
# Protocol: as §1
# SpMyo1 = target: SpMyo1
# Protocol: as §1
# SpNbp2 = target: SpNbp2
# Protocol: as §1
# SpPex13 = target: SpPex13
# Protocol: as §1
# SpRvs167 = target: SpRvs167
# Protocol: as §1
# SpSla1-D1-D2 = target: SpSla1-D1-D2
# Protocol: as §1
# SpSla1-D3 = target: SpSla1-D3
# Protocol: as §1
# AgAbp1 = target: AgAbp1
# Protocol: as §1
# AgBbc1 = target: AgBbc1
# Protocol: as §1
# AgBem1-D1 = target: AgBem1-D1
# Protocol: as §1
# AgBzz1-D1 = target: AgBzz1-D1
# Protocol: as §1
# AgBzz1-D2 = target: AgBzz1-D2
# Protocol: as §1
# AgCyk3 = target: AgCyk3
# Protocol: as §1
# AgFus1 = target: AgFus1
# Protocol: as §1
# AgHof1 = target: AgHof1
# Protocol: as §1
# AgHse1 = target: AgHse1
# Protocol: as §1
# AgLsb1 = target: AgLsb1
# Protocol: as §1
# AgLsb4 = target: AgLsb4
# Protocol: as §1
# AgMyo5 = target: AgMyo5
# Protocol: as §1
# AgNbp2 = target: AgNbp2
# Protocol: as §1
# AgRvs167 = target: AgRvs167
# Protocol: as §1
# AgSho1 = target: AgSho1
# Protocol: as §1
# AgSla1-D1-D2 = target: AgSla1-D1-D2
# Protocol: as §1
# AgSla1-D3 = target: AgSla1-D3
# Protocol: as §1
# CaAbp1-D1 = target: CaAbp1-D1
# Protocol: as §1
# CaAbp1-D2 = target: CaAbp1-D2
# Protocol: as §1
# CaBbc1 = target: CaBbc1
# Protocol: as §1
# CaBem1-D1 = target: CaBem1-D1
# Protocol: as §1
# CaBzz1-D1 = target: CaBzz1-D1
# Protocol: as §1
# CaBzz1-D2 = target: CaBzz1-D2
# Protocol: as §1
# CaCyk3 = target: CaCyk3
# Protocol: as §1
# CaFus1 = target: CaFus1
# Protocol: as §1
# CaHof1 = target: CaHof1
# Protocol: as §1
# CaHse1 = target: CaHse1
# Protocol: as §1
# CaLsb1 = target: CaLsb1
# Protocol: as §1
# CaLsb4 = target: CaLsb4
# Protocol: as §1
# CaMyo5 = target: CaMyo5
# Protocol: as §1
binder,measurement,setting,value
B1,SPOT peptide array binding signal intensity,CaNbp2,≤ 0
same,SPOT peptide array binding signal intensity,CaRvs167,5.67
same,SPOT peptide array binding signal intensity,CaRvs167-3,6
same,SPOT peptide array binding signal intensity,CaSho1,81
same,SPOT peptide array binding signal intensity,CaSla1-D1-D2,≤ 0
same,SPOT peptide array binding signal intensity,CaSla1-D3,3.5
same,SPOT peptide array binding signal intensity,ScAbp1,≤ 0
same,SPOT peptide array binding signal intensity,ScBbc1,≤ 0
same,SPOT peptide array binding signal intensity,ScBem1-D1,≤ 0
same,SPOT peptide array binding signal intensity,ScBzz1-D1,≤ 0
same,SPOT peptide array binding signal intensity,ScBzz1-D2,4
same,SPOT peptide array binding signal intensity,ScCyk3,1
same,SPOT peptide array binding signal intensity,ScFus1,21
same,SPOT peptide array binding signal intensity,ScHof1,196
same,SPOT peptide array binding signal intensity,ScHse1,≤ 0
same,SPOT peptide array binding signal intensity,ScLsb1,1
same,SPOT peptide array binding signal intensity,ScLsb2,1
same,SPOT peptide array binding signal intensity,ScLsb3,4390
same,SPOT peptide array binding signal intensity,ScLsb4,52
same,SPOT peptide array binding signal intensity,ScMyo3,2
same,SPOT peptide array binding signal intensity,ScMyo5,≤ 0
same,SPOT peptide array binding signal intensity,ScNbp2,7.5
same,SPOT peptide array binding signal intensity,ScPex13,1360
same,SPOT peptide array binding signal intensity,ScRvs167,57.2
same,SPOT peptide array binding signal intensity,ScSho1,268
same,SPOT peptide array binding signal intensity,ScSla1-D1-D2,≤ 0
same,SPOT peptide array binding signal intensity,ScSla1-D3,4.5
same,SPOT peptide array binding signal intensity,SpAbp1-D1,≤ 0
same,SPOT peptide array binding signal intensity,SpBbc1,≤ 0
same,SPOT peptide array binding signal intensity,SpBzz1-D1,302
same,SPOT peptide array binding signal intensity,SpBzz1-D2,2.5
same,SPOT peptide array binding signal intensity,SpCyk3,≤ 0
same,SPOT peptide array binding signal intensity,SpHof1,≤ 0
same,SPOT peptide array binding signal intensity,SpHof1-2,11.2
same,SPOT peptide array binding signal intensity,SpHof1-3,28.8
same,SPOT peptide array binding signal intensity,SpHse1,16
same,SPOT peptide array binding signal intensity,SpLsb1,956
same,SPOT peptide array binding signal intensity,SpLsb4,1280
same,SPOT peptide array binding signal intensity,SpMyo1,19.5
same,SPOT peptide array binding signal intensity,SpNbp2,42
same,SPOT peptide array binding signal intensity,SpPex13,0.5
same,SPOT peptide array binding signal intensity,SpRvs167,1090
same,SPOT peptide array binding signal intensity,SpSla1-D1-D2,≤ 0
same,SPOT peptide array binding signal intensity,SpSla1-D3,3
B2,SPOT peptide array binding signal intensity,AgAbp1,28.5
same,SPOT peptide array binding signal intensity,AgBbc1,892
same,SPOT peptide array binding signal intensity,AgBem1-D1,472
same,SPOT peptide array binding signal intensity,AgBzz1-D1,3600
same,SPOT peptide array binding signal intensity,AgBzz1-D2,940
same,SPOT peptide array binding signal intensity,AgCyk3,2
same,SPOT peptide array binding signal intensity,AgFus1,30
same,SPOT peptide array binding signal intensity,AgHof1,258
same,SPOT peptide array binding signal intensity,AgHse1,29
same,SPOT peptide array binding signal intensity,AgLsb1,91.8
same,SPOT peptide array binding signal intensity,AgLsb4,44.5
same,SPOT peptide array binding signal intensity,AgMyo5,274
same,SPOT peptide array binding signal intensity,AgNbp2,840
same,SPOT peptide array binding signal intensity,AgRvs167,5.5
same,SPOT peptide array binding signal intensity,AgSho1,≤ 0
same,SPOT peptide array binding signal intensity,AgSla1-D1-D2,20
same,SPOT peptide array binding signal intensity,AgSla1-D3,346
same,SPOT peptide array binding signal intensity,CaAbp1-D1,61
same,SPOT peptide array binding signal intensity,CaAbp1-D2,55
same,SPOT peptide array binding signal intensity,CaBbc1,1060
same,SPOT peptide array binding signal intensity,CaBem1-D1,165
same,SPOT peptide array binding signal intensity,CaBzz1-D1,6060
same,SPOT peptide array binding signal intensity,CaBzz1-D2,3990
same,SPOT peptide array binding signal intensity,CaCyk3,108
same,SPOT peptide array binding signal intensity,CaFus1,7.5
same,SPOT peptide array binding signal intensity,CaHof1,≤ 0
same,SPOT peptide array binding signal intensity,CaHse1,13.8
same,SPOT peptide array binding signal intensity,CaLsb1,≤ 0
same,SPOT peptide array binding signal intensity,CaLsb4,176
same,SPOT peptide array binding signal intensity,CaMyo5,13
same,SPOT peptide array binding signal intensity,CaNbp2,610
same,SPOT peptide array binding signal intensity,CaRvs167,48.5
same,SPOT peptide array binding signal intensity,CaRvs167-3,2
same,SPOT peptide array binding signal intensity,CaSho1,25.5
same,SPOT peptide array binding signal intensity,CaSla1-D1-D2,2380
same,SPOT peptide array binding signal intensity,CaSla1-D3,296
same,SPOT peptide array binding signal intensity,ScAbp1,19
same,SPOT peptide array binding signal intensity,ScBbc1,358
same,SPOT peptide array binding signal intensity,ScBem1-D1,46
same,SPOT peptide array binding signal intensity,ScBzz1-D1,1430
same,SPOT peptide array binding signal intensity,ScBzz1-D2,210
same,SPOT peptide array binding signal intensity,ScCyk3,20.5
same,SPOT peptide array binding signal intensity,ScFus1,10
same,SPOT peptide array binding signal intensity,ScHof1,0.75
same,SPOT peptide array binding signal intensity,ScHse1,186
same,SPOT peptide array binding signal intensity,ScLsb1,96.8
same,SPOT peptide array binding signal intensity,ScLsb2,144
same,SPOT peptide array binding signal intensity,ScLsb3,584
same,SPOT peptide array binding signal intensity,ScLsb4,23.5
same,SPOT peptide array binding signal intensity,ScMyo3,851
same,SPOT peptide array binding signal intensity,ScMyo5,892
same,SPOT peptide array binding signal intensity,ScNbp2,1260
same,SPOT peptide array binding signal intensity,ScPex13,269
same,SPOT peptide array binding signal intensity,ScRvs167,624
same,SPOT peptide array binding signal intensity,ScSho1,141
same,SPOT peptide array binding signal intensity,ScSla1-D1-D2,3390
same,SPOT peptide array binding signal intensity,ScSla1-D3,488
same,SPOT peptide array binding signal intensity,SpAbp1-D1,13.5
same,SPOT peptide array binding signal intensity,SpBbc1,77.2
same,SPOT peptide array binding signal intensity,SpBzz1-D1,2830
same,SPOT peptide array binding signal intensity,SpBzz1-D2,430
same,SPOT peptide array binding signal intensity,SpCyk3,2
same,SPOT peptide array binding signal intensity,SpHof1,248
same,SPOT peptide array binding signal intensity,SpHof1-2,73
same,SPOT peptide array binding signal intensity,SpHof1-3,88.2
same,SPOT peptide array binding signal intensity,SpHse1,42.8
same,SPOT peptide array binding signal intensity,SpLsb1,63.5
same,SPOT peptide array binding signal intensity,SpLsb4,1370
same,SPOT peptide array binding signal intensity,SpMyo1,1460
same,SPOT peptide array binding signal intensity,SpNbp2,≤ 0
same,SPOT peptide array binding signal intensity,SpPex13,30
same,SPOT peptide array binding signal intensity,SpRvs167,265
same,SPOT peptide array binding signal intensity,SpSla1-D1-D2,520
same,SPOT peptide array binding signal intensity,SpSla1-D3,1
